Experimental data taken from PubChem BioAssay.
Active and inactive are the calls of the source. Unless noted, the rule behind the calls is not given here.

Legend:
[1] = HepG2 liver cancer cell viability effects, profiling panel, resazurin fluorescence, 24 h, PK04 Diversity Set (AID 1172); details: higher = more signal
[2] = basal S. cerevisiae growth modulation, no modifier, primary screen, OD600, strain BY4716, 24 h, basal condition (AID 1173); details: OD600, 24 h, higher = more signal, called active from +8 up or from −8 down
[3] = MM1S myeloma cell viability, profiling panel, resazurin fluorescence, basal, 24 h, PK04 Diversity Set (AID 1174); details: higher = more signal, called active from +8 up or from −8 down;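 note: MM1S multiple myeloma cell line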
[4] = target: Dihydroorotate dehydrogenase (quinone), mitochondrial (Plasmodium falciparum (isolate 3D7)) (UniProt Q08210); assay: PfDHODH enzyme inhibitors, primary screen, biochemical, C-terminal His tag, absorbance 600 nm (AID 1175); details: DCIP absorbance 600 nm, higher = more signal, called active from +8 up or from −8 down;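 note: recombinant parasite enzyme with a five histidine tag at its C terminus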
Sequence of Dihydroorotate dehydrogenase (quinone), mitochondrial (Plasmodium falciparum (isolate 3D7)) (Q08210 whole entry, looked up): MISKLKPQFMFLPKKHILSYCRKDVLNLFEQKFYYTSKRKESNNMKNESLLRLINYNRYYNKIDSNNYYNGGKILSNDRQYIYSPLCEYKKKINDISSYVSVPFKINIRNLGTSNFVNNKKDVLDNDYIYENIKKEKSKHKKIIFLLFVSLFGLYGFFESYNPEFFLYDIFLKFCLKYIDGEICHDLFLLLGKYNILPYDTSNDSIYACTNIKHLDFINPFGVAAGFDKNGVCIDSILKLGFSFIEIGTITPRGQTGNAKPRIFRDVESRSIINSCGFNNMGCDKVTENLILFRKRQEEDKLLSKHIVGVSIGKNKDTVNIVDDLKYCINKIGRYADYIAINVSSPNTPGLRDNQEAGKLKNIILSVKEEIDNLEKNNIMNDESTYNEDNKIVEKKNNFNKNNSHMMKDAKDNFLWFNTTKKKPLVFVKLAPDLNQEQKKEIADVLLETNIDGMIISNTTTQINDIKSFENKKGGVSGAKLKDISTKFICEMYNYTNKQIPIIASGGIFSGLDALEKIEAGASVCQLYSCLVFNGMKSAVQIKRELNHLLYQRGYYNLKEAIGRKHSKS

[5] = P. aeruginosa biofilm formation inhibitors, primary screen, strain PAO1, LB-PBS medium, absorbance 600 nm (AID 1176); details: P. aeruginosa PAO1 growth/biofilm, A600, 12 h; higher = more signal
[6] = S. cerevisiae RM11-1a growth modifiers, primary screen, strain RM11-1a, OD600, basal, 24 h (AID 1177); details: OD600, 24 h, higher = more signal, called active from +8 up or from −8 down;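 note: cultures grown under basal conditions with no added stressor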
[7] = E. coli acrAB mutant growth effects, primary screen, E. coli filamentation inducers, strain DRC39, OD650, 24 h (AID 1178); details: higher = more signal, called active from +8 up or from −8 down;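 note: growth measured as culture turbidity by optical density at 650 nm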
[8] = E. coli acrAB mutant growth effects, primary screen, E. coli filamentation inducers, strain DRC39, OD650, 48 h (AID 1179);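 note: screen aims at cell division blockers that make cells filament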; details: E. coli DRC39 delta-acrAB growth, higher = more signal, called active from +8 up or from −8 down
[9] = RPMI8226 myeloma cell viability, profiling panel, resazurin fluorescence, basal, 24 h, PK04 Diversity Set (AID 1180); details: higher = more signal;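 note: RPMI8826 multiple myeloma cell line at 5000 cells per well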
[10] = target: E3 ubiquitin-protein ligase XIAP (Homo sapiens) (UniProt P98170); assay: XIAP binders, primary screen, biophysical, small-molecule microarray, fluorescence 635 nm (AID 1181); details: small-molecule microarray binding, higher = more signal;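 note: score merges 667 nm emission and signal to noise over triplicate slides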
Sequence of E3 ubiquitin-protein ligase XIAP (Homo sapiens) (P98170 whole entry, looked up): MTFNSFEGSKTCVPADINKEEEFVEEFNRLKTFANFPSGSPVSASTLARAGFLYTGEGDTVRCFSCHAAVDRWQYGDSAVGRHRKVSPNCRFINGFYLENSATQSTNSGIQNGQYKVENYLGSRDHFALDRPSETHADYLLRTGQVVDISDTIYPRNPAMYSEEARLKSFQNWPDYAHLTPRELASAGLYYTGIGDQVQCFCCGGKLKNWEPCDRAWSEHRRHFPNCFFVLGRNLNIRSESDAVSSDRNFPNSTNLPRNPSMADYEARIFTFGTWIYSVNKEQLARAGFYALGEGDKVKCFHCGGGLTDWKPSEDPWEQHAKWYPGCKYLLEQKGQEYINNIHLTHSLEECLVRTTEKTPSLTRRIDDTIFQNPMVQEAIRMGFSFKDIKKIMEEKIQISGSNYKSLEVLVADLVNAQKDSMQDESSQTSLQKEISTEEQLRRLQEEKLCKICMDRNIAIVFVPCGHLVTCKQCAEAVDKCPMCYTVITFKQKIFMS

[11] = test system: XIP peptide (Xip251-270) binding; assay: small-molecule binders of XIP peptide, primary screen, biochemical, small-molecule microarray, fluorescence 635/667 nm, 0.1 µg/mL protein (AID 1182); details: fluorescent protein binding, 635 nm, higher = more signal, called active from +8 up or from −8 down
[12] = test system: XIP peptide (Xip251-270); assay: small-molecule binders of XIP peptide, primary screen, biochemical, small-molecule microarray, fluorescence 635/667 nm, 0.5 µg/mL protein (AID 1183); details: small-molecule microarray binding, fluorescence 635 nm; higher = more signal
[13] = Plasmodium falciparum growth inhibition, primary screen, strain 3D7, DAPI fluorescence, 100 nL (AID 1184);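 note: parasites grown inside human red blood cells in medium with human serum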; details: P. falciparum 3D7 growth, 3 d, higher = more signal
[14] = target: Homeobox protein Hox-A13 (Mus musculus) (UniProt Q62424); assay: inhibitors of HoxA13-DNA binding, primary screen, biochemical, fluorescence polarization, labeled oligonucleotide (AID 1185); details: 15 min, higher = more signal, called active from +8 up or from −8 down
Sequence of Homeobox protein Hox-A13 (Mus musculus) (Q62424 whole entry, looked up): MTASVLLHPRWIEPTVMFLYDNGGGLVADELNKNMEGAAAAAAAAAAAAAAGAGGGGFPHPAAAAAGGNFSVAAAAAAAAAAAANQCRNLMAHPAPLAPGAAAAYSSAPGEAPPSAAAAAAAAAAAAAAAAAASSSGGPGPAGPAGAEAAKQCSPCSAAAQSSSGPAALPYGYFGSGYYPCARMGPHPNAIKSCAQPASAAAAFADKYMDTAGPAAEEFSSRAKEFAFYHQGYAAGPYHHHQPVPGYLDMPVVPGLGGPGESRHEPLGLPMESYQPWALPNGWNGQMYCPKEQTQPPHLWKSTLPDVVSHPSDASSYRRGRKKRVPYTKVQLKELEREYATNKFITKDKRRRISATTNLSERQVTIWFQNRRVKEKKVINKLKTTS

[15] = inhibitors of hydroxyurea-induced Chk1 phosphorylation, primary screen, imaging, HeLa, phospho-Chk1 antibody, percent positive cells (AID 1186); details: hydroxyurea-induced phospho-Chk1 immunofluorescence imaging, higher = more signal
[16] = inhibitors of hydroxyurea-induced Chk1 phosphorylation, primary screen, imaging, HeLa, phospho-Chk1 nuclear intensity (AID 1187); details: hydroxyurea-induced phospho-Chk1 immunofluorescence imaging, higher = more signal

SMILES	z-score [1]	z-score [2]	z-score [3]	composite z-score [4]	z-score [5]	z-score [6]	z-score [7]	z-score [8]	z-score [9]	composite z-score [10]	composite z-score [11]	composite z-score [12]	z-score [13]	z-score [14]	z-score [15]	z-score [16]
COC(=O)[C@@]1(Cc2ccccc2N=[N+]=[N-])N=C(c2ccc(OCCCO)cc2)O[C@H]1c1ccccc1N=[N+]=[N-]	-4.43	-0.596 (inactive)	-8.41 (active)	-0.071 (inactive)	0.715 (inactive)	0.897 (inactive)	2.12 (inactive)	1.91 (inactive)	-6.83	0.0296	0.764 (inactive)	0.848	-2.03	-0.305 (inactive)	-0.362 (inactive)	-0.267 (inactive)
O=C1OCC=C[C@H]2OC34C=CCN(Cc5ccccc5)C(=O)[C@H]3N(CCCCCCO)C(=O)[C@@H]4[C@@H]12 (stereo partly drawn)	1.07	-0.296 (inactive)	1.59 (inactive)	-1.65 (inactive)	0.0683 (inactive)	-0.739 (inactive)	0.693 (inactive)	0.415 (inactive)	0.517	0.052	1.49 (inactive)	0.295	-1.16	-4.53 (inactive)	-0.584 (inactive)	-0.232 (inactive)
COc1ccc(C(O)C2C=CC3C(=O)N(c4ccccc4)C(=O)C3N2Nc2ccc([N+](=O)[O-])cc2)cc1 (stereo not drawn)	-0.724	0.402 (inactive)	-0.754 (inactive)	-0.0727 (inactive)	0.837 (inactive)	0.613 (inactive)	-1.2 (inactive)	-0.996 (inactive)	-0.502	0.21	0.584 (inactive)	0.797	-0.906	-3.98 (inactive)	0.895 (inactive)	-0.355 (inactive)
COC(=O)[C@@]1(Cc2ccccc2)[C@@H]2C(=CC(=O)[C@H]2CC(=O)C(=O)N(C)C)CN1C(=O)c1ccccc1	-1.24	0.292 (inactive)	-5.19 (inactive)	-0.435 (inactive)	-0.0856 (inactive)	-0.224 (inactive)	0.677 (inactive)	-0.0631 (inactive)	-5.21	0.0239	0.0477 (inactive)	0.345	-0.99	-3.77 (inactive)	0.0041 (inactive)	0.253 (inactive)
[N-]=[N+]=NCc1ccccc1[C@H]1OC(c2ccc(OCCCO)cc2)=N[C@@]1(CCS(=O)(=O)c1ccccc1)C(=O)NCC(O)CO (stereo partly drawn)	0.044	0.323 (inactive)	-0.315 (inactive)	1.09 (inactive)	1.76 (inactive)	1.64 (inactive)	0.852 (inactive)	-0.679 (inactive)	0.0345	-0.0553	1.2 (inactive)	0.781	-2.41	-2.82 (inactive)	-0.0433 (inactive)	0.0231 (inactive)
CCCCC(=C=CC[C@@H](O)c1ccccc1OCCO)C[C@@H](O)COCc1ccccc1	-0.202	-0.984 (inactive)	0.12 (inactive)	-2.09 (inactive)	0.0478 (inactive)	-2.79 (inactive)	0.666 (inactive)	0.406 (inactive)	0.267	0.0022	-0.175 (inactive)	0.868	-1.67	-4.72 (inactive)	0.193 (inactive)	1.06 (inactive)
COCCOC(=O)N1C(=O)[C@@]2(c3cc(C#CC4=CCCCC4)ccc31)[C@H](c1ccc(O)cc1)N1[C@H](c3ccccc3)[C@H](c3ccccc3)OC(=O)[C@H]1[C@@H]2C(=O)N1CCN(c2ncccn2)CC1	0.295	0.343 (inactive)	0.182 (inactive)	0.524 (inactive)	0.29 (inactive)	0.516 (inactive)	0.777 (inactive)	0.731 (inactive)	-0.169	-0.0761	-0.0719 (inactive)	0.306	0.145	-0.674 (inactive)	-0.231 (inactive)	-0.758 (inactive)
CCCC[C@@H]1C[C@H]1[C@@H](NC(=O)Cc1ccccc1)c1ccc(-c2ccccc2)cc1	1.21	0.953 (inactive)	0.143 (inactive)	0.183 (inactive)	-1.19 (inactive)	0.636 (inactive)	-0.104 (inactive)	0.289 (inactive)	-1.18	-0.0351	0.33 (inactive)	-0.135	-0.456	-0.559 (inactive)	-0.584 (inactive)	-0.541 (inactive)
CN(C)C(=O)[C@@]1(Cc2ccccc2CN=[N+]=[N-])N=C(c2ccc(OCCCO)cc2)O[C@H]1c1ccccc1CN=[N+]=[N-]	-1.43	1.12 (inactive)	-2.15 (inactive)	2.07 (inactive)	1.35 (inactive)	2.07 (inactive)	0.117 (inactive)	-0.435 (inactive)	-3.29	0.172	0.105 (inactive)	0.707	-2.15	-2.04 (inactive)	-0.0765 (inactive)	0.127 (inactive)
O=C(NCC(F)(F)F)[C@@H]1c2ccccc2C(=O)N(Cc2ccccc2C(F)(F)F)[C@H]1c1ccc(CO)cc1	-0.0877	0.0223 (inactive)	-0.474 (inactive)	-0.184 (inactive)	0.292 (inactive)	-0.246 (inactive)	-0.308 (inactive)	0.263 (inactive)	-0.853	-0.184	0.774 (inactive)	0.374	-0.485	-2.95 (inactive)	0.0364 (inactive)	-0.0409 (inactive)
C=C(COC)/C(=C/C[C@H](OC(C)=O)c1ccc(OCCO)cc1)c1cc(C(=O)OC)ccc1OC	1.26	0.147 (inactive)	0.901 (inactive)	-2.16 (inactive)	0.838 (inactive)	-0.957 (inactive)	1.94 (inactive)	1.37 (inactive)	1.46	-0.345	0.192 (inactive)	0.731	-2.95	-4.11 (inactive)	-0.285 (inactive)	0.98 (inactive)
CC(C)[Si](C#C[Si](C(C)C)(C(C)C)C(C)C)(O[C@H](C)c1cn([C@H](CO)Cc2ccccc2)nn1)C(C)C	0.967	0.427 (inactive)	0.786 (inactive)	-0.487 (inactive)	1.01 (inactive)	-0.504 (inactive)	1.17 (inactive)	1.19 (inactive)	1.04	0.0484	0.183 (inactive)	0.348	0.67	-0.249 (inactive)	-0.258 (inactive)	-0.36 (inactive)
C=C(C)C1CCC(C(O)C2C=CC3C(=O)N(C)C(=O)C3N2N2CCCCC2)CC1 (stereo not drawn)	-0.689	0.08 (inactive)	-1.19 (inactive)	0.112 (inactive)	0.751 (inactive)	1.82 (inactive)	-0.742 (inactive)	-0.654 (inactive)	-0.954	0.62	0.763 (inactive)	0.622	-0.122	-5.66 (inactive)	0.692 (inactive)	0.133 (inactive)
COc1cccc(/C=C/C=O)c1	0.445	-6.49 (inactive)	-0.687 (inactive)	-0.0136 (inactive)	-0.131 (inactive)	0.0721 (inactive)	0.635 (inactive)	0.403 (inactive)	0.884	-0.0224	0.421 (inactive)	-0.453	1.1	-0.396 (inactive)	0.36 (inactive)	0.769 (inactive)
COC(=O)c1c(CC[C@@H](CO)NC(=O)N[C@H](Cn2cc(C3(O)CCCCC3)nn2)C(C)C)oc(C(C)=O)c1C(=O)OC	-0.752	-3.03 (inactive)	0.679 (inactive)	-4.51 (inactive)	-0.24 (inactive)	-0.834 (inactive)	1.4 (inactive)	0.669 (inactive)	0.0252	-0.102	0.0887 (inactive)	0.837	-2.24	-1.69 (inactive)	0.303 (inactive)	0.608 (inactive)
C=CCC(OC(C)=O)[C@@H]1[C@@H](N(Cc2ccc(-c3cccc(C(F)(F)F)c3)o2)C(=O)c2ccc(-c3ccccc3)cc2)c2cc(OCCCO)ccc2N1C(=O)c1ccc2ccccc2n1 (stereo partly drawn)	-0.0845	1.59 (inactive)	0.328 (inactive)	-0.32 (inactive)	0.857 (inactive)	0.859 (inactive)	-0.347 (inactive)	-0.302 (inactive)	-0.556	-0.152	-0.211 (inactive)	-0.102	-0.746	-1.33 (inactive)	0.768 (inactive)	0.615 (inactive)
COc1ccc(CCNC(=O)[C@@]2(Sc3ccc(C)cc3)CC(=O)N(C3Cc4ccccc4C3)[C@@H]2c2ccc(CO)cc2)cc1	0.115	0.293 (inactive)	-1.13 (inactive)	-0.396 (inactive)	0.31 (inactive)	-0.255 (inactive)	0.514 (inactive)	0.005 (inactive)	0.136	2.04	0.984 (inactive)	0.703	-1.89	0.563 (inactive)	-0.341 (inactive)	-0.452 (inactive)
N#Cc1ccc(C(O)C2C=CC3C(=O)N(c4ccccc4)C(=O)C3N2Nc2ccccc2)cc1 (stereo not drawn)	-0.888	-2.46 (inactive)	-0.697 (inactive)	-0.561 (inactive)	1.06 (inactive)	-0.433 (inactive)	0.366 (inactive)	0.0165 (inactive)	-0.196	0.0537	0.294 (inactive)	0.108	-0.605	-1.94 (inactive)	-0.18 (inactive)	-0.383 (inactive)
